This is an account of results in PubChem BioAssay.

The source made the active and inactive calls.

The nature of assay [1]: optical density shifts of acrAB sulA E. coli – strain DRC41, OD650, 48 h, E. coli filamentation inducer project, primary screen (AID 1152).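 Also: E. coli MC1000 strain DRC41 lacking acrAB efflux pump and sulA.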 The conditions noted are these: higher = more signal, called active from +8 up or from −8 down.
A short description of assay [2]: probe aLefty1 binding on compound microarray – biochemical, small-molecule microarray, 635/667 nm fluorescence, primary screen (AID 1153).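 Also: score merges spot fluorescence with signal-to-noise ratio from the scanned slide images.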 Particulars: higher = more signal.
The nature of assay [3]: plasmodial surface anion channel blockers, osmotic lysis – cell-based, P. falciparum Indochina, OD700, 1 h, primary screen (AID 1154). The conditions noted are these: P. falciparum Indochina infected RBC osmotic lysis, higher = more signal, called active from +8 up or from −8 down.
Assay [4] is described as follows: plasmodial surface anion channel blockers, osmotic lysis – cell-based, P. falciparum Indochina, OD700, 2 h, primary screen (AID 1155).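 Also: lysis reports solute entry through the parasite surface anion channel PSAC.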 The conditions noted are these: P. falciparum Indochina infected erythrocytes, higher = more signal, called active from +8 up or from −8 down.
Assay [5] in a line: changes in parasitized red cell lysis, either direction – P. falciparum Indochina, OD700, 3 h, PSAC antagonist project, primary screen (AID 1156). The conditions noted are these: P. falciparum-infected erythrocytes, osmotic lysis, higher = more signal, called active from +8 up or from −8 down.
A short description of assay [6]: plasmodial surface anion channel blockers, osmotic lysis – cell-based, P. falciparum Indochina, OD700, 18 h, primary screen (AID 1157). The conditions noted are these: P. falciparum Indochina infected erythrocytes, osmotic lysis OD700, 18 h; higher = more signal, called active from +8 up or from −8 down.
The nature of assay [7]: S6 kinase pathway phospho-S6 level changes – cell-based, A549, cytoblot, luminescence, serum-stimulated, primary screen (AID 1158).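 Also: serum-stimulated A549 lung adenocarcinoma cells; signal is phosphorylated S6 detected by cytoblot immunostaining with HRP secondary.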 Particulars: 5 h, higher = more signal.
For assay [8], the target named is NADPH oxidase 2 (Homo sapiens) (UniProt P04839). Briefly: compounds shifting NOX2 Amplex Red fluorescence – cell-based, HEK293-NOX2, PMA-stimulated, NOX inhibitor project, primary screen (AID 1159). Also: test concentration not given here. The conditions noted are these: 45 min, higher = more signal, called active from +8 up or from −8 down.
Assay [9] deals with NADPH oxidase 4 (Homo sapiens) (UniProt Q9NPH5). Nature of the assay: compounds shifting NOX4 Amplex Red fluorescence – cell-based, HEK293-NOX4, tetracycline-induced, NOX inhibitor project, primary screen (AID 1160). Particulars: HEK293-NOX4, Amplex Red H2O2 fluorescence, 45 min; higher = more signal, called active from +8 up or from −8 down.
The target of assay [10] is NADPH oxidase 5 (Homo sapiens) (UniProt Q96PH1). Nature of the assay: compounds shifting NOX5 Amplex Red fluorescence – cell-based, HEK293-NOX5, NOX inhibitor project, primary screen (AID 1161). Particulars: HEK293-NOX5, ionomycin, 45 min, higher = more signal.
Assay [11] is described as follows: compound effects on lung adenocarcinoma cell viability – A549, calcein-AM fluorescence, 48 h, basal, profiling panel (AID 1162). Also: test concentration not given here. Particulars: higher = more signal.
Assay [12] is described as follows: compound effects on differentiated 3T3-L1 adipocyte viability – cell-based, 3T3-L1 adipocytes, calcein-AM fluorescence, 48 h, basal, profiling panel (AID 1163). Also: test concentration not given here. Particulars: 3T3-L1 adipocytes viability, higher = more signal.
The nature of assay [13]: compound effects on hepatocellular carcinoma cell viability – HepG2, calcein-AM fluorescence, 48 h, basal, profiling panel (AID 1164). Also: test concentration not given here. Particulars: higher = more signal.
Assay [14] can be described thus: compound effects on multiple myeloma cell viability – MM1S, calcein-AM fluorescence, 48 h, basal, profiling panel (AID 1165). Also: test concentration not given here. The conditions noted are these: higher = more signal.
Assay [15] can be described thus: calcein-AM signal in unstimulated myeloma cells – cell-based, calcein-AM fluorescence, 48 h, PK04 Diversity Set, profiling panel (AID 1166).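 Also: cells grown under basal conditions without added stimulus; test concentration not given here.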 The conditions noted are these: RPMI8226 myeloma viability, higher = more signal.
A short description of assay [16]: JC-1 mitochondrial signal, unstimulated HepG2 cells – cell-based, JC-1 fluorescence, 24 h, 100 nL compound, profiling panel (AID 1167). Also: test concentration not given here. Particulars: HepG2 mitochondrial potential, higher = more signal.
Assay [17] is described as follows: JC-1 mitochondrial signal, unstimulated adipocytes – cell-based, JC-1 fluorescence, 3T3-L1 adipocytes, 24 h, 100 nL compound, profiling panel (AID 1168). Also: test concentration not given here. The conditions noted are these: JC-1 mitochondrial fluorescence, higher = more signal, called active from +8 up or from −8 down.
A short description of assay [18]: JC-1 mitochondrial signal, unstimulated myeloma cells – cell-based, JC-1 fluorescence, RPMI8226, 24 h, 100 nL compound, profiling panel (AID 1169). Also: test concentration not given here. The conditions noted are these: JC-1 mitochondrial potential fluorescence, higher = more signal.
A short description of assay [19]: JC-1 mitochondrial signal, unstimulated MM1S myeloma – cell-based, JC-1 fluorescence, 24 h, 100 nL compound, profiling panel (AID 1170). Also: test concentration not given here. The conditions noted are these: MM1S mitochondrial potential, higher = more signal.
Assay [20] can be described thus: resazurin metabolic signal in A549 cells – cell-based, resazurin fluorescence, 24 h, PK04 Diversity Set, profiling panel (AID 1171). Also: test concentration not given here. The conditions noted are these: A549 viability, higher = more signal, called active from +8 up or from −8 down. On the technique in general: Alamar Blue is a resazurin reagent that responds to reducing activity.

NADPH oxidase 2 (Homo sapiens), sequence (P04839 whole entry, looked up): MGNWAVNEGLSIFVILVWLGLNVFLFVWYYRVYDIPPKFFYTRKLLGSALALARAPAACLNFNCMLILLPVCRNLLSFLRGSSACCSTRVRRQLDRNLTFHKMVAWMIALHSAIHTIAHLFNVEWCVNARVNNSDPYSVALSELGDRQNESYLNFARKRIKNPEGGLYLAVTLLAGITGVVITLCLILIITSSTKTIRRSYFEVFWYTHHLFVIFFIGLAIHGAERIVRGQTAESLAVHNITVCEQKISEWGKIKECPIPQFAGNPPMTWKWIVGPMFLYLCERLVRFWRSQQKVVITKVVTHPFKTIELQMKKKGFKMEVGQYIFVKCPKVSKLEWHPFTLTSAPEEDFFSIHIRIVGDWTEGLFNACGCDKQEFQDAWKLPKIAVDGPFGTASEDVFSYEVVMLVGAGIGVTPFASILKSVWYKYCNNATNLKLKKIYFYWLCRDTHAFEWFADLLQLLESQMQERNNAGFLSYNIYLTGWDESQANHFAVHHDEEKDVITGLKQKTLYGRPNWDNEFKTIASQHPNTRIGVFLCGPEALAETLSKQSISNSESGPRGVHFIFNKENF
NADPH oxidase 4 (Homo sapiens), sequence (Q9NPH5 whole entry, looked up): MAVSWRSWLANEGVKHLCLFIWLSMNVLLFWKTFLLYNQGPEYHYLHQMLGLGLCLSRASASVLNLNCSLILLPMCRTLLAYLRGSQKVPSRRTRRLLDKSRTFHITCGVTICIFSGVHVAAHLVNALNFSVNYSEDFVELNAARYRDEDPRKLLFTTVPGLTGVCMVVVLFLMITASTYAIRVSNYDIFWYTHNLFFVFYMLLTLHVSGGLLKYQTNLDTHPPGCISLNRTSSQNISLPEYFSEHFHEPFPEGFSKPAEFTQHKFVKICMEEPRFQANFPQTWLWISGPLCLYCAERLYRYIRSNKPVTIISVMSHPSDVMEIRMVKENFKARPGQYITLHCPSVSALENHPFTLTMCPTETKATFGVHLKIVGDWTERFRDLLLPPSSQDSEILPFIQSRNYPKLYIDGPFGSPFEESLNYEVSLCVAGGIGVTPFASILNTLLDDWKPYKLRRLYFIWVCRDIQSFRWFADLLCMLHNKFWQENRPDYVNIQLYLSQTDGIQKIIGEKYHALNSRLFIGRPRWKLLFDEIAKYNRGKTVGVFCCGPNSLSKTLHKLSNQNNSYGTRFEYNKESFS
NADPH oxidase 5 (Homo sapiens), sequence (Q96PH1 whole entry, looked up): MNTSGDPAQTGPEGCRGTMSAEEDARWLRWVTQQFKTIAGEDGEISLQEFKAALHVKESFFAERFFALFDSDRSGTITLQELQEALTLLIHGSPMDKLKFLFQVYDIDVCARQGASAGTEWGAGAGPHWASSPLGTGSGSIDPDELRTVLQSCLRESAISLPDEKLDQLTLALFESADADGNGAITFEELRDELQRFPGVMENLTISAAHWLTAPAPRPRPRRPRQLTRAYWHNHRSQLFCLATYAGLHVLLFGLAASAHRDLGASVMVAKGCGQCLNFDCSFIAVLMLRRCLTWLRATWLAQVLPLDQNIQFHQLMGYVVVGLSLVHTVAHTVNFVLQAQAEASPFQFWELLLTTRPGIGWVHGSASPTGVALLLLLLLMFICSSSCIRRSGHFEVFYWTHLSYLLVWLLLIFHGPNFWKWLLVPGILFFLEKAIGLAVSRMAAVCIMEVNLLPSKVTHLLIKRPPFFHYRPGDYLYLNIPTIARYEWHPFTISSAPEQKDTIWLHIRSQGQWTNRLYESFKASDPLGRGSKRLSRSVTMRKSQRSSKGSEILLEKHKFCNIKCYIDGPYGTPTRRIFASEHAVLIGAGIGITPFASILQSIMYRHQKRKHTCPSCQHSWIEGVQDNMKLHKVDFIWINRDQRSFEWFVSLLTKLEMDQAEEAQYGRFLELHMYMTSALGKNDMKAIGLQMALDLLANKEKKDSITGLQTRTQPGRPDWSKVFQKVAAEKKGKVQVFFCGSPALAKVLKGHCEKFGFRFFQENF

For the compound `COc1ccc([Si](C)(C)[C@H]2[C@H](CCO)O[C@@]3(C(=O)N(Cc4ccccc4)c4ccc(N(C=O)c5ccccc5)cc43)[C@@H]2C)cc1`, the z-score is 0.352 (inactive) in assay [1]; 5.68 (inactive) in [3]; 2.52 (inactive) in assay [4]; 1.12 (inactive) in assay [5]; 1.28 (inactive) in assay [6]; 0.456 in assay [7]. Further, the z-score in [8] was -0.98 (inactive); in [9], 0.184 (inactive); in [10], 1.23; in assay [11] it was -0.108; in assay [12] it was 0.288; in assay [13] it was -3.3. Further, the z-score is -0.622 in [14]; -2.82 in assay [15]; 0.553 in assay [16]; -0.00912 (inactive) in [17]; -0.914 in [18]; -1.27 in assay [19]. For the same compound, the z-score in assay [20] is -1.25 (inactive). The same compound gave a composite z-score in assay [2] of 0.0927.

For the compound `COc1ccc([Si](C)(C)[C@H]2[C@H](CCn3cc([C@H](O)c4ccccc4)nn3)O[C@@]3(C(=O)N(C)c4c(Br)cc(C)cc43)[C@@H]2C)cc1`, the z-score in assay [1] is 0.45 (inactive); in assay [3], 5.6 (inactive); in assay [4] it was 1.59 (inactive); in assay [5] it was 1.25 (inactive); in assay [6] it was 1.11 (inactive); in [7], -0.108. In addition, the z-score was 0.276 (inactive) in assay [8]; 0.825 (inactive) in assay [9]; 0.37 in assay [10]; -1.94 in assay [11]; 1.69 in assay [12]; -4.58 in assay [13]. Besides, the z-score in [14] was -2.48; in assay [15], -4.31; in assay [16], -0.281; in [17], -0.162 (inactive); in assay [18] it was -1; in assay [19], 0.212. In addition, the z-score in [20] is -2.66 (inactive). Moreover, the composite z-score in [2] is -0.196.

Turning to `O=c1cccc(-c2ccccc2C(F)(F)F)o1`, the z-score in assay [1] was -0.934 (inactive); in [3], 0.168 (inactive); in [4], 0.761 (inactive); in assay [5], -0.627 (inactive); in [6], 0.341 (inactive); in [7], -0.67. Moreover, the z-score in [8] is 0.409 (inactive); in [9] it was 0.0518 (inactive); in [10] it was -0.982; in [11] it was -0.976; in assay [12], -0.0994; in assay [13], 0.21. Moreover, the z-score is 0.634 in [14]; -0.475 in [15]; -0.72 in assay [16]; 0.254 (inactive) in [17]; 0.835 in assay [18]; -1.3 in assay [19]. For the same compound, the z-score in [20] was -0.262 (inactive). For the same compound, the composite z-score in [2] stood at 0.69.

`COc1ccc(C#Cc2ccc3c(c2)[C@]2(C(=O)N3)[C@H](c3ccc(OCCO)cc3)N3[C@H](c4ccccc4)[C@H](c4ccccc4)OC(=O)[C@H]3[C@@H]2C(=O)O)cc1`: the z-score in [1] is 2.24 (inactive); in [3] it was -1.39 (inactive); in [4] it was -2.59 (inactive); in [5] it was -6.7 (inactive); in [6] it was -2.58 (inactive); in [7] it was 1.6. For the same compound, the z-score in [8] was -0.922 (inactive); in [9], -1.55 (inactive); in [10], -2.5; in [11] it was 0.325; in assay [12], 1.33; in assay [13], 0.712. Moreover, the z-score in assay [14] was -3.1; in [15], -4.59; in [16], -4; in assay [17], -4.96 (inactive); in assay [18], -1.19; in assay [19], -1.99. Moreover, the z-score in assay [20] was 0.721 (inactive). In assay [2], this compound returned a composite z-score of 1.4.
